Among the data in the OligoGym collection are sensor-assay potency score (higher = more potent) values, retold here.
Note: reference of the scale not given here.

The first experiment addresses RBMY1E. Description: pooled miR-30 sensor sort-seq; sequence = guide strand. To be noted: shRNA.
With TTCCACCATAGGACATCCGAGG, the sensor-assay potency score (higher = more potent) is -1.61.

The sequence TTGAGCTACCACATGCTTCACG yielded a sensor-assay potency score (higher = more potent) of -0.607. The same measure, in the same setting: for TTTCTCGGGAACTTCGACGATT the value was -0.472.

In a further experiment the target is RBP1. Described as above. To be noted: shRNA.
TACTCCTCGAAATTCTCGTTGA came in with a sensor-assay potency score (higher = more potent) of -0.0394.

Sequence TTCCACTCTCATCTCTAGGTGC gave a sensor-assay potency score (higher = more potent) of -0.438.

As to AAGTCCATGATGTAGTTCCTAA, the sensor-assay potency score (higher = more potent) is -0.968. Still for that read-out and setting: under TTCTCGTTGACCAACATCTTCC stands -0.467; under TTGCTTGCAGACCACACCTTCC, -0.849; under TTGTCATGCACTTGCGGTCATC, -1.49.

As to TTCCTAAAAGTGCTCAGCGTGC, the sensor-assay potency score (higher = more potent) was -1.04. On the same count and under the same terms, for ATTCTCGTTGACCAACATCTTC the value was -0.954; for TTCTGCACACACTGGAGCTTGT, -0.8. Still for that read-out and setting: for TTGACCAACATCTTCCAGTACC the value was -0.856. Still for that read-out and setting: under ACTGTTGTCATGCACTTGCGGT stands -1.01; under TCGTTGACCAACATCTTCCAGT, -0.239.

A further experiment addresses RCSD1. The description is as above. To be noted: shRNA.
The sequence TTTGAGAACCGTAAACACTTTA returned a sensor-assay potency score (higher = more potent) of -0.421. Still for that read-out and setting: for TTTGATACAATTTAGGGTCTTC the value was 0.305; for TTAAAAAGGAACTTTACCCAAG, -0.456; for TATCTCTTCTAGTCCAGTGTTT, -0.522. On the same count and under the same terms, under TACAACTGTTGCTGCTACCTGC stands 0.0449; under TAGAACATTAAAAAGGAACTTT, 0.0564. Same read-out and setting: for TAACTGATATTTGAGAACCGTA the value was -1.05; for TAGCCTTTTCCATCTCTGCTTC, -0.0691. As for TTGTTGTTGAACCAAGTCCATC, the sensor-assay potency score (higher = more potent) is -1.65. Same read-out and setting: under TTGAAAAGTTGTCTCTAGGGTT stands -0.0262; under TTGAGAACCGTAAACACTTTAG, -0.662; under TTCCTTAGCACCGTTCTGCTGA, 0.0396.

The target in the next experiment is RDH5. The experiment is described as above. To be noted: shRNA.
Turning to TCAGTGATATCCAACAGGGTGG, the sensor-assay potency score (higher = more potent) was -0.32. Consider TAGGTCCGGGTCACAGATCAGG, for which the sensor-assay potency score (higher = more potent) was -1.62. In turn, TTTCAGGTACTTGGTGAGGAAG yielded a sensor-assay potency score (higher = more potent) of -1.78. Same read-out and setting: for ATCAGTGATATCCAACAGGGTG the value was -0.912; for TGTGTTCACATTCAGCACCCGC, -1.07; for TCGGAAGCCTCTCTGGTCCAGC, -1.15. Regarding TTTCTCCAGACTCTCCAGGTTG, the sensor-assay potency score (higher = more potent) was -1.05. Still for that read-out and setting: for ATGAGCTACATCCCGCCTCAGG the value was -1.65; for AAAATGAGCTACATCCCGCCTC, -0.19; for TGCATTTTCAGGTACTTGGTGA, 0.187.

In turn, TTAACGTGCATCTCCACCCACT returned a sensor-assay potency score (higher = more potent) of -0.757.

The sequence TTCCTTAACGTGCATCTCCACC returned a sensor-assay potency score (higher = more potent) of -0.947.
